# According to the supplement of paper PMC11417369:
# ± gives the standard deviation of the averaged measurements. In all, about 25,000 sequences were measured (“ln(normalized median fluorescence intensity)”: median about 8.6, highest 2% from about 10 on). Many of the other results were omitted from the sample, so the highest values are more common in it than they were.
# Test system: PfAP2-EXP AP2 domain (GST-tagged)
# Test: gcPBM binding intensity (ln(normalized median fluorescence intensity)); higher = stronger DNA binding
# How it was run: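 Binding intensity values are the highest Masliner-normalised natural-log median intensity among replicate spots of either probe orientation. The binding step lasted 1 h in 1× PBS with 1% milk, 0.2 mg/ml BSA, 0.5% salmon testes DNA and 0.03% Triton X-100, using GST-tagged P. falciparum DNA-binding domains expressed in E. coli on an Agilent 4 × 180k array of primer-extended double-stranded 36-bp intergenic genomic probes plus negative controls. Alexa488 anti-GST antibody and a 488 nm scan detected bound protein.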
row,Sequence,gcPBM binding intensity (ln)
1,ACATATATATAATATATATATCATCATATTTTCTTA [CACACA_negctrl_site853],8.27 ± 0.39
2,TATAATCATATATACACACACATATATATATATATA [CACACA_site2168],10.2 ± 0.43
3,AAAAATACCTTATATATACACACTATGTTTTTCTTT [CACACA_site1192],8.71 ± 0.28
4,TTATTATATTAAAATTGTACTTGCTTTCAATATGAT [XGTACX_site5305],8.23 ± 0.35
5,ATATATATATATATATGTACATATGTTAGGATCAAA [XGTACX_site8626],10.2 ± 0.33
6,CGTATTATTATATAAACACACAAGGGGGCATGTATA [CACACA_site745],9.83 ± 0.042
7,GGAACAAATAATATCACACATATATATATATATATA [CACACA_site5670],10.3 ± 0.23
8,TATAAAATTTTTAAAAGTACATATTTTACATAATAC [XGTACX_site2193],8.38 ± 0.26
9,AACATATTTTTAAATACACACACATAAAAAAAAAAA [CACACA_site8279],8.59 ± 0.5
10,AAGAATATTATAAACACACACTTTATAAAGAATTAT [CACACA_site4241],8.51 ± 0.52
11,TATAAACATAAATATACACACAAACATATATGTATT [CACACA_site8324],8.51 ± 0.42
12,CACACCCACAAAAACACACACAAAGGTGTTCTTATA [CACACA_site1293],9.43 ± 0.64
13,GTTAATATTTTTGGGGGTACTTAAAAAAAAAAAAAA [XGTACX_site1477],9.35 ± 0.26
14,TTATAAAAGAAAAAAAAAAAAAAAAAAAAAAAAAAA [CACACA_negctrl_site1006],7.89 ± 0.43
15,TTTATTTTGTAGTGTACACATATATATATATATATA [CACACA_site5843],10.3 ± 0.36
16,ATTTTGTTATTATATATATATATATATATATATATA [XGTACX_negctrl_site590],10.3 ± 0.57
17,ATATAATATATTTTCACACATATTTTATGATGATAA [CACACA_site5614],8.3 ± 0.42
18,CTAACAACCAAACGCACACACACAAAAAAAAAAATA [CACACA_site400],8.48 ± 0.42
19,TCCTACATATTATAGTGTACATTTTCATGTTCATAT [XGTACX_site4308],8.62 ± 0.39
20,ATTCATATATTTATTGCATGCAAAGTAAAATAAATA [TGCATGCA_site307],10.23 ± 0.099
21,ATATTTTGTTATGAAACACACACATATATATATATA [CACACA_site9216],10.1 ± 0.16

row,Sequence,gcPBM binding intensity (ln)
1,AAAATATATATAAATGCATGCATAATGAAATATATA [TGCATGCA_site39],9.95 ± 0.21
2,ATTTATTTATTTATATGTACTTATATATGTATTTTC [XGTACX_site6269],8.85 ± 0.25
3,ACTTCCTATATTTATGCATGCATTTTATTAAAAAAT [TGCATGCA_site747],9.92 ± 0.16
4,TATAATAAATCGAACTGTACATATATATATATATAT [XGTACX_site7097],10.2 ± 0.33
5,CCATAAAAAGGATACACACACACACGCACATATATA [CACACA_site6550],8.73 ± 0.5
6,TTTTTTCTTTCTTTCAAACACACATTAATTTTATTC [CACACA_site2733],8.66 ± 0.49
7,TCTTGTCTACCTTGTATTTAATATTTACATATATAA [TGCATGCA_negctrl_site320],8.95 ± 0.4
8,CCTTTTTTGTTTTATGCACACCATATAACCAAGGCT [CACACA_site7893],8.98 ± 0.18
9,AGACGAAAATAATAAAGTACTAAAAAAAAAAAAAAA [XGTACX_site927],8.14 ± 0.51
10,AAAAAAAAGGAAAATAAAAATAAAAAAAAATAATAA [XGTACX_negctrl_site601],8.53 ± 0.52
11,TGTATTTTTAACATATGTACGAATAGCACGTGTTAT [XGTACX_site3640],8.89 ± 0.44
12,CCACACTTAAAATACACACACACCAAAAAAAAAAAA [CACACA_site2709],8.43 ± 0.37
13,TTTTTTTTTTTGTTCACACATATATATATATATATA [CACACA_site5376],10.2 ± 0.37
14,ATGATATGGATAAATACACACAATAAAATAATGTCT [CACACA_site6786],8.71 ± 0.43
15,AACATATAAATAAACTGTACATATATATATATATAT [XGTACX_site1056],10.1 ± 0.39
16,CCCCCCGTGTTATATACACACATAATCAAATAAAAT [CACACA_site4111],10.9 ± 0.078
17,TAAAGGAGCCTATGAACACACACATGTACTTATATT [CACACA_site9351],8.56 ± 0.4
18,AAAAAAAAAATATATATATATATATATATATATATA [GTGCAC_negctrl_site467],9.95 ± 0.53
19,AATATGTTATAAATATGTTATAAATAATAAATAAAT [GTGCAC_negctrl_site135],8.45 ± 0.47
20,TCATTCCATACTTTAACACACAAATATATTTAATCC [CACACA_site145],8.76 ± 0.53
21,TATATAAACACGTACACACACATATAGGTATTTATA [CACACA_site7615],8.71 ± 0.49

row,Sequence,gcPBM binding intensity (ln)
1,GTTTGGTGGTGTTTTGGTACGTACGGGGGTGTATGT [XGTACX_site1211],9.66 ± 0.2
2,TATAATATAAGGATCACACACAAACACCCATATATA [CACACA_site4468],8.74 ± 0.52
3,TAATTTTTTATATATTGTACAAATAATATATGATGT [XGTACX_site268],8.46 ± 0.23
4,AAAAAAAAAAAACATACACACATACATACAGATATA [CACACA_site4681],8.5 ± 0.64
5,ATATAAATAAAAAAAAGTACATAATATATAAAAATA [XGTACX_site3065],8.72 ± 0.33
6,TTTTCATATATTTATTGTACATATTACATATATAAT [XGTACX_site2425],8.71 ± 0.23
7,TATGTAACCTGTTTTACACACCCCCACCCCCCTCTT [CACACA_site319],10.3 ± 0.17
8,ATTTGTTACGGACATGCATGCGAATCAGGGTATATA [TGCATGCA_site154],10.1 ± 0.28
9,TATATTAGAAGAAATTCACACATTCATGTAATCTTA [CACACA_site4706],8.07 ± 0.33
10,ACACACATATATACATGTACATATATATATATATAT [XGTACX_site451],10.1 ± 0.3
11,AAAAAAAATACATACACACACACACCCACATATATA [CACACA_site3561],8.75 ± 0.65
12,ATATATATATATATATGTACATACAATTATATTCTC [XGTACX_site1133],10.2 ± 0.29
13,AATGACAACCTTGTCACACATATATATATATATATA [CACACA_site5977],10.2 ± 0.4
14,AAGATATGAGGGAATACACACATATTTATATTTATA [CACACA_site6846],8.26 ± 0.38
15,TCTTTCTTATATTTATATAATTATATTTATTTTATA [GTGCAC_negctrl_site300],8.74 ± 0.38
16,GGTATACTCAAGTATACACACATATATATATATATA [CACACA_site5746],10.2 ± 0.45
17,ATAAATTTTTTTTTTTTTTTTTTTTTTTTTTTTTTT [CACACA_negctrl_site508],9.19 ± 0.057
18,ATACATGAATAAATATGTACACATATAAAAACATAT [XGTACX_site2740],8.68 ± 0.23
19,TATTTATGTTCATATAAACACACGTAAAATTCAAGG [CACACA_site1538],8.62 ± 0.39
